# Reference: the supplement of paper PMC10849652
# The full data set covers some 8,800 targets. This sample favours those with a hit. About 0.5% of all pairs of compound and target were hits. Unmarked numbers belong to inactive results.
# How the values were obtained:
# Assay in all cases: log2 fold change, soluble protein after heating vs DMSO (PISA); higher = thermal stabilisation; K562 lysate, 10 uM; active = over 0.2 and 3.5 SD of the protein, either way, in both replicates (recomputed)
# ibrutinib = compound: C=CC(=O)N1CCC[C@@H](n2nc(-c3ccc(Oc4ccccc4)cc3)c3c(N)ncnc32)C1 [ibrutinib]
# Method in brief: (§1)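 Dounce homogenisation of K562 pellets in PBS pH 7.4 with 1 mM MgCl2 produced a crude extract, used at 1 mg/mL protein. Exposure to 10 μM compound lasted 30 min, and aliquots were then heated for 3 min across 48°C-58°C, pooled and brought to 0.5% NP-40 at 4°C. The supernatant after 21,000xg for 90 min was quantified by TMTpro 16plex LC-MS/MS with channel sums equalised. Duplicate values are given as log-two fold change in thermal stability relative to solvent controls.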
# [1] = compound: CC(=O)c1cnc2ccc(-c3cc(Cl)c(O)c(Cl)c3)nc2c1N[C@H]1CC[C@H](CN(C)C)CC1
# Method in brief: as §1
# ralimetinib = compound: CC(C)(C)Cn1c(N)nc2ccc(-c3[nH]c(C(C)(C)C)nc3-c3ccc(F)cc3)nc21 [ralimetinib]
# Method in brief: as §1
# [2] = compound: CC(C)(O)CC(=O)NCCn1ccc2ncnc(Nc3ccc(Oc4cccc(C(F)(F)F)c4)c(Cl)c3)c21
# Method in brief: as §1
# [3] = compound: CC(C)C1=C2N=C(C=C(N2N=C1)NCC3=CC=CC=C3)NCCCCCCN
# Method in brief: as §1
# [4] = compound: CC1=C(C(CC(=O)N1)C2=CC=C(C=C2)C(F)(F)F)C(=O)NC3=C(C=C4C(=C3)C=NN4)F
# Method in brief: as §1
# [5] = compound: CC1=C(C2=C(C=C1)C(=O)C3=CC=CC=C3N2CCCN)C
# Method in brief: as §1
# [6] = compound: CC1=C(C=C(C=C1)NC(=O)C2=CC(=CC=C2)C(C)(C)C#N)NC3=CC4=C(C=C3)N=CN(C4=O)C
# Method in brief: as §1
# [7] = compound: CC1=C(C=C(C=C1)NC(=O)C2=CC(=CC=C2)N(C)C)NC(=O)C3=CC=C(C=C3)O
# Method in brief: as §1
# [8] = compound: CC1=CC=C(C=C1)SC2=C3C=C(SC3=CN=C2)C(=O)N
# Method in brief: as §1
# vemurafenib = compound: CCCS(=O)(=O)Nc1ccc(F)c(C(=O)c2c[nH]c3ncc(-c4ccc(Cl)cc4)cc23)c1F [vemurafenib]
# Method in brief: as §1
# [9] = compound: CCCS(=O)(=O)Nc1ccc(F)c(C(=O)c2c[nH]c3ncc(Cl)cc23)c1F
# Method in brief: as §1
# barasertib = compound: CCN(CCCOc1ccc2c(Nc3cc(CC(=O)Nc4cccc(F)c4)[nH]n3)ncnc2c1)CCOP(=O)(O)O [barasertib]
# Method in brief: as §1
# [10] = compound: CC[C@@H]1C(=O)N(C)c2cnc(Nc3ccc(C(=O)NC4CCN(C)CC4)cc3OC)nc2N1C1CCCC1
# Method in brief: as §1
# volasertib = compound: CC[C@@H]1C(=O)N(C)c2cnc(Nc3ccc(C(=O)N[C@H]4CC[C@H](N5CCN(CC6CC6)CC5)CC4)cc3OC)nc2N1C(C)C [volasertib]
# Method in brief: as §1
# [11] = compound: CCn1c(C(=O)N(C2CC2)C2CC2)cc2c3c(ncn3C)c(Nc3cc(C)n(C)n3)nc21
# Method in brief: as §1
# [12] = compound: CCn1cc(-c2ccnc3[nH]c(-c4cccc(CN(C)C)c4)cc23)c(-c2ccc(NC(=O)N(C)C)cc2)n1
# Method in brief: as §1
# [13] = compound: CN1CCC(CNc2ccc3ncc(-c4cccc(OC(F)(F)F)c4)n3n2)CC1
# Method in brief: as §1
# saracatinib = compound: CN1CCN(CCOc2cc(OC3CCOCC3)c3c(Nc4c(Cl)ccc5c4OCO5)ncnc3c2)CC1 [saracatinib]
# Method in brief: as §1
# sotrastaurin = compound: CN1CCN(c2nc(C3=C(c4c[nH]c5ccccc45)C(=O)NC3=O)c3ccccc3n2)CC1 [sotrastaurin]
# Method in brief: as §1
# UniProt Q8N511, sequence (Q8N511 whole entry, looked up): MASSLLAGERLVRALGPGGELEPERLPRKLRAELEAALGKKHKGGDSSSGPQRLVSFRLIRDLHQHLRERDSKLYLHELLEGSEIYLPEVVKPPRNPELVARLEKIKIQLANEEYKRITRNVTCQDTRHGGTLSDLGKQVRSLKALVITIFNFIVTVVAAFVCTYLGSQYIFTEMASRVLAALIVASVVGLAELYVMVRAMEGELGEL
# UniProt Q8TBZ6, sequence (Q8TBZ6 whole entry, looked up): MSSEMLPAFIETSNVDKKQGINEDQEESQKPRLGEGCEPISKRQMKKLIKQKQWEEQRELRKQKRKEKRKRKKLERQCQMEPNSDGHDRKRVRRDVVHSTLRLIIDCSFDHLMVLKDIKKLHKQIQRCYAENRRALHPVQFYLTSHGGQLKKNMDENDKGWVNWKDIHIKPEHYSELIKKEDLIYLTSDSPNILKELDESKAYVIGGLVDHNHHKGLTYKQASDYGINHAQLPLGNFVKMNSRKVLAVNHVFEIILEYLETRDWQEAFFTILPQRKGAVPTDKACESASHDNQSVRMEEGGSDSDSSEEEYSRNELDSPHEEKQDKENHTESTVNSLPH
# UniProt A6NFQ2, sequence (A6NFQ2 whole entry, looked up): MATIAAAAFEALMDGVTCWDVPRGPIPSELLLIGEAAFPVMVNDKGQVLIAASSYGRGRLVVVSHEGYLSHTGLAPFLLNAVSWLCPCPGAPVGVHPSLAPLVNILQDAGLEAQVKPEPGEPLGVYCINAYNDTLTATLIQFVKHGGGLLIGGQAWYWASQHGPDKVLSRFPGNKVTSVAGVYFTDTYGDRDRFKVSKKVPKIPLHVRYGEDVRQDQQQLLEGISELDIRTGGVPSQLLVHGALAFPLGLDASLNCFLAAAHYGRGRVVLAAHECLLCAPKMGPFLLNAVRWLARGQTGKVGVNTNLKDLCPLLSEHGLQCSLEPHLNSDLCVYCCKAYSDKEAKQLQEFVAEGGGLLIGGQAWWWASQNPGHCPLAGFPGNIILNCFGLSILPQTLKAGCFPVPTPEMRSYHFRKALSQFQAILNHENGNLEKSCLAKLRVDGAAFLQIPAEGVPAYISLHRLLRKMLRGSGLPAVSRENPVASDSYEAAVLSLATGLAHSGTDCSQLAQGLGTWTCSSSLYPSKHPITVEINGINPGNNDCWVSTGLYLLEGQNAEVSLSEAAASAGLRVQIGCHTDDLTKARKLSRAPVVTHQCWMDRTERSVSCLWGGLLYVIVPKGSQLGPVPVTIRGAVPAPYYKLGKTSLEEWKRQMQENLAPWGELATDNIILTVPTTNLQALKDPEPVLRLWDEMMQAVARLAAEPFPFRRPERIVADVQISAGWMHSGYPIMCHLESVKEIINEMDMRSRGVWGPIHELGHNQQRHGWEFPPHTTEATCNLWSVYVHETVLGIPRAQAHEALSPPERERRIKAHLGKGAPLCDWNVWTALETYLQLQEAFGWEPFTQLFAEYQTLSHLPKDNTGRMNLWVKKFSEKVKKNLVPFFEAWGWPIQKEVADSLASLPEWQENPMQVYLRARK
# UniProt P17480, sequence (P17480 whole entry, looked up): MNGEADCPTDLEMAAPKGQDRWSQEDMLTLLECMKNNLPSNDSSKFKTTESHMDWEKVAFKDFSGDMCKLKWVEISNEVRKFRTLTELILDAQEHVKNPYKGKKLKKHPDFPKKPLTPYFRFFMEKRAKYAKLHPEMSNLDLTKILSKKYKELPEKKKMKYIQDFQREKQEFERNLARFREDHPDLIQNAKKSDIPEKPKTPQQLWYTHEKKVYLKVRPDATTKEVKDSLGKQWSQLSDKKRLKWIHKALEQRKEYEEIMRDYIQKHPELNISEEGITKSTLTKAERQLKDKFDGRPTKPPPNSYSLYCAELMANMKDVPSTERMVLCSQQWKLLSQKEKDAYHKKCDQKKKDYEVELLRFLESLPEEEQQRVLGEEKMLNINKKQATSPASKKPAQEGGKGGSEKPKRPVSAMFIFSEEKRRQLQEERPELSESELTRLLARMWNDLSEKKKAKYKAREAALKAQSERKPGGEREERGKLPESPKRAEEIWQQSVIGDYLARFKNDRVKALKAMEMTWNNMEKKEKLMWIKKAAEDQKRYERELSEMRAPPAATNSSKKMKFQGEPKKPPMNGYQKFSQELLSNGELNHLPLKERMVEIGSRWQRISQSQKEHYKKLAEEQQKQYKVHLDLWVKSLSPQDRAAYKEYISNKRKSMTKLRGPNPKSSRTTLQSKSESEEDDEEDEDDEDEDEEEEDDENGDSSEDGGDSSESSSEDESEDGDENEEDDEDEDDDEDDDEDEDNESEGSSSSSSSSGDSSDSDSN
# UniProt Q9NZI7, sequence (Q9NZI7 whole entry, looked up): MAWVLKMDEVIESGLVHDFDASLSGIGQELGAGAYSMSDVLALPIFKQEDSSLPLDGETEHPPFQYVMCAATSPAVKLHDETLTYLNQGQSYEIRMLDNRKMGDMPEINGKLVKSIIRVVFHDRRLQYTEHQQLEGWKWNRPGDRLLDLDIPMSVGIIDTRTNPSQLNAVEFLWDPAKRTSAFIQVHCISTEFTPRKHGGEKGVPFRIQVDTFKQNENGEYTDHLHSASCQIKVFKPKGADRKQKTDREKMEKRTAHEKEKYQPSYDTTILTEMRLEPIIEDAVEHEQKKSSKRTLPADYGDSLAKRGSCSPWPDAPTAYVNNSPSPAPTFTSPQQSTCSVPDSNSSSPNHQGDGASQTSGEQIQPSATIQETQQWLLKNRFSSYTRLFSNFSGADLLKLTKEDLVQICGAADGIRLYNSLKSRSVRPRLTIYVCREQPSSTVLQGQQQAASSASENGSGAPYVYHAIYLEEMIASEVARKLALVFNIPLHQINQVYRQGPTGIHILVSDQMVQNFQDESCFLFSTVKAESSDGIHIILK
# UniProt Q9UJT0, sequence (Q9UJT0 whole entry, looked up): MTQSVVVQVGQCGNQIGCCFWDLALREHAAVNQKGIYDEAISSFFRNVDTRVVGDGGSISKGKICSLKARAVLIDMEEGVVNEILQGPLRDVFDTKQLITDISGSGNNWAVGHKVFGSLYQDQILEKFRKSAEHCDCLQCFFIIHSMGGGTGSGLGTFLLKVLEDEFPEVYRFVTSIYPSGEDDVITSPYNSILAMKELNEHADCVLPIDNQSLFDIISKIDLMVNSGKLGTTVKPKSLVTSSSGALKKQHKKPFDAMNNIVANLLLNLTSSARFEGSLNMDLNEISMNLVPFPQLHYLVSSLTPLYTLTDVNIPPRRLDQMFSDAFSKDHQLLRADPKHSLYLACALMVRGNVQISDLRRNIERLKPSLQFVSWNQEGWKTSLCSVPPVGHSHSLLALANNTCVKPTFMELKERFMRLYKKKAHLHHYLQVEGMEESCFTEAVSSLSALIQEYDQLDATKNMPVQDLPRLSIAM
# UniProt Q96CW5, sequence (Q96CW5 whole entry, looked up): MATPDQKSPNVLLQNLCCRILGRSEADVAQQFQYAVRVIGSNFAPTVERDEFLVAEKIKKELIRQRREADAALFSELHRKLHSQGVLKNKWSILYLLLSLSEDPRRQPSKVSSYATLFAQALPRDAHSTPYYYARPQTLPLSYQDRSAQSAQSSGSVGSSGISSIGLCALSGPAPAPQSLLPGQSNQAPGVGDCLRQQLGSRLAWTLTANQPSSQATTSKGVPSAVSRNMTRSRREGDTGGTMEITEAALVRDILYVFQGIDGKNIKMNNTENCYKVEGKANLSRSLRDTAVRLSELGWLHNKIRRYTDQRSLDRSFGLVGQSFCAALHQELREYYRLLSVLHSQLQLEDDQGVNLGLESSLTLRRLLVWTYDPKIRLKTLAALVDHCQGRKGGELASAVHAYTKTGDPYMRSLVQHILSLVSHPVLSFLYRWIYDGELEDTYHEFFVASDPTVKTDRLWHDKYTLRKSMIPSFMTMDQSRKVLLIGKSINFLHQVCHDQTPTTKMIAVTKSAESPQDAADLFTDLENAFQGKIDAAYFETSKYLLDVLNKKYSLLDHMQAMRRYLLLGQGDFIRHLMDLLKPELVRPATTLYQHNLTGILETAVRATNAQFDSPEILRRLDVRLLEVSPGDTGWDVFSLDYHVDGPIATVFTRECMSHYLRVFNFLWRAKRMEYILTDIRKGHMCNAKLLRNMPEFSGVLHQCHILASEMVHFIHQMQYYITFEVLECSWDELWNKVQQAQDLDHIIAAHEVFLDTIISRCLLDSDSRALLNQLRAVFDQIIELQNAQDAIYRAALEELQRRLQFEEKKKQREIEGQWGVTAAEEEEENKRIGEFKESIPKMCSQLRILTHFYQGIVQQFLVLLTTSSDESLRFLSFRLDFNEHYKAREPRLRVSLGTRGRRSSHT
# UniProt Q9NUY8, sequence (Q9NUY8 whole entry, looked up): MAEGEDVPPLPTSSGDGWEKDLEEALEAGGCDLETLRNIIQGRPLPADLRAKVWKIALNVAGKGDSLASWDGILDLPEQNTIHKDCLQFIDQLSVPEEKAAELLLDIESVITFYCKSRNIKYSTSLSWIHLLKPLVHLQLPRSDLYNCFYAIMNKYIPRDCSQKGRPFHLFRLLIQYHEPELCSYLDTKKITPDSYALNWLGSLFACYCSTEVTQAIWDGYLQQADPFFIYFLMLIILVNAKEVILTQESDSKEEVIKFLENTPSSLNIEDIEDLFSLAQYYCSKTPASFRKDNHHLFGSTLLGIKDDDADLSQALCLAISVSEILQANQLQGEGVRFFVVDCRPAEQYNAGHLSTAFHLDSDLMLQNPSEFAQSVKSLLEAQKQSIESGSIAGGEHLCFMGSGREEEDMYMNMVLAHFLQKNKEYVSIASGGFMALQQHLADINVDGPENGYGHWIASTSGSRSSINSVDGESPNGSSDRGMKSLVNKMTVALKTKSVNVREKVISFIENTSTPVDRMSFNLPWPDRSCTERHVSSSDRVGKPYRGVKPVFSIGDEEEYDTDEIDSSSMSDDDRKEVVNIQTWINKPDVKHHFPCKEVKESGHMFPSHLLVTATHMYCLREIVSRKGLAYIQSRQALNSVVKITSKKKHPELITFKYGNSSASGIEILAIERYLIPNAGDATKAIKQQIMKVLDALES
Target,log2 fold change (ibrutinib),log2 fold change [1],log2 fold change (ralimetinib),log2 fold change [2],log2 fold change [3],log2 fold change [4],log2 fold change [5],log2 fold change [6],log2 fold change [7],log2 fold change [8],log2 fold change (vemurafenib),log2 fold change [9],log2 fold change (barasertib),log2 fold change [10],log2 fold change (volasertib),log2 fold change [11],log2 fold change [12],log2 fold change [13],log2 fold change (saracatinib),log2 fold change (sotrastaurin)
TUBE1 (UniProt Q9UJT0),0.065,-0.017,0.05,-0.034,0.024,-0.001,0.027,-0.02,0.001,-0.03,0.036,0.012,0.03,0.112,-0.005,0.028,0.257,-0.082,0.089,0.043
TCAF2 (UniProt A6NFQ2),0.009,-0.009,0.078,-0.017,0.013,0.022,0.055,-0.005,-0.021,0.063,0.052,0.041,-0.048,-0.027,-0.049,0.045,0.003,-0.05,0.004,-0.017
TUBGCP3 (UniProt Q96CW5),-0.007,0.018,0.03,0.045,-0.039,0.003,-0.037,0.004,0.106,0.028,-0.013,0.026,-0.078,0.001,-0.039,0.028,-0.016,0.015,0.002,0.01
TUT4 (UniProt Q5TAX3),0.024,-0.013,0.006,-0.07,0.023,-0.003,-0.045,-0.165,-0.007,0.041,0.091,-0.007,0.024,-0.021,-0.06,0.031,-0.085,0.083,-0.01,0.035
TIAL1 isoform 2 (UniProt Q01085),0.018,-0.004,-0.063,-0.001,-0.001,0.049,0.015,-0.167,-0.06,-0.012,-0.009,0.014,-0.023,0.072,0.005,0.002,-0.076,0.056,-0.02,-0.017
TGOLN2 isoform 7 (UniProt O43493),-0.023,0.013,-0.065,-0.058,0.003,0.009,0.005,-0.033,0.051,-0.013,0.02,0.023,-0.023,0.05,0.035,-0.094,-0.012,0.036,-0.033,0.06
UBP1 (UniProt Q9NZI7),-0.006,0.056,0.024,-0.004,0.048,-0.028,0.047,0.03,-0.037,0.004,-0.014,0.117,0.008,0.01,-0.017,0.007,0.228 (active),-0.24,-0.008,-0.063
UBTF (UniProt P17480),0.026,0.025,0.017,-0.002,0.016,0.046,-0.075,-0.022,0.044,-0.002,-0.024,0.002,0.011,-0.291 (active),-0.011,0.002,0.038,-0.067,0.042,0.023
TRMT10A (UniProt Q8TBZ6),-0.002,-0.003,0.021,-0.01,-0.033,0.009,-0.031,0.06,-0.022,0.07,0.005,-0.025,-0.08,0.118,-0.014,-0.005,-0.027,0.029,-0.014,0.006
TMEM87B (UniProt Q96K49),-0.076,-0.017,-0.003,-0.001,-0.047,-0.011,-0.01,-0.012,0.028,-0.012,-0.004,0.047,0.091,0.018,0.005,-0.006,0.074,-0.032,-0.166,0.026
UBE3C (UniProt Q15386),-0.011,0.024,0.012,-0.028,-0.011,0.005,0.04,-0.021,0.021,0.01,-0.001,0.006,0.016,-0.021,-0.073,0.086,-0.075,0.002,0.04,0.03
TBC1D23 (UniProt Q9NUY8),0.034,0.002,0.004,-0.021,0.03,0.032,-0.05,0.014,0.012,-0.012,-0.003,0.011,0,-0.027,-0.029,-0.012,-0.058,0.023,0.012,0.017
TMEM199 (UniProt Q8N511),0.067,0.001,-0.001,-0.078,-0.003,0.001,-0.275 (active),-0.043,-0.016,0.009,0,0.026,0.009,0.023,0,-0.003,-0.06,0.054,0.048,0.035
UBAP2L isoform 5 (UniProt Q14157),0.024,0.028,-0.026,-0.055,0.019,0.009,0.024,-0.529 (active),-0.009,0.003,-0.002,0.025,0.013,0.023,-0.006,0.013,0.028,-0.01,0.03,-0.002
TRIM33 isoform 2 (UniProt Q9UPN9),0.04,0.006,0.024,0.022,-0.026,0.01,0,-0.014,0.019,0.005,-0.018,-0.003,0.009,-0.008,-0.039,0.023,-0.132,0.05,0.027,0.043
TFIP11 (UniProt Q9UBB9),0.059,0.001,0.023,0.008,-0.022,0,-0.034,0.016,0.031,-0.003,0.017,0.025,-0.09,-0.018,-0.059,0.048,-0.027,-0.037,0.018,0.027
